Measurements taken from PubChem BioAssay AID1851 (National Center for Advancing Translational Sciences (NCATS), 2009).
The whole screen tested about 16,000 compounds, of which about 5,100 (32%) were called active. Not shown: some 25% with an inconclusive outcome. Calls come from the whole dose curve; as a rule, active = well fitted curve in the direction sought with a large enough effect; inconclusive = small, poorly fitted or top-dose-only effect, or effect the other way; inactive = no such curve, though single readings can be large or run the other way. This is one part of the list. A structure can be active in one record and inactive in another.

Biological target: Cytochrome P450 3A4 (Homo sapiens) (UniProt P08684)
Sequence (P08684 whole entry, looked up): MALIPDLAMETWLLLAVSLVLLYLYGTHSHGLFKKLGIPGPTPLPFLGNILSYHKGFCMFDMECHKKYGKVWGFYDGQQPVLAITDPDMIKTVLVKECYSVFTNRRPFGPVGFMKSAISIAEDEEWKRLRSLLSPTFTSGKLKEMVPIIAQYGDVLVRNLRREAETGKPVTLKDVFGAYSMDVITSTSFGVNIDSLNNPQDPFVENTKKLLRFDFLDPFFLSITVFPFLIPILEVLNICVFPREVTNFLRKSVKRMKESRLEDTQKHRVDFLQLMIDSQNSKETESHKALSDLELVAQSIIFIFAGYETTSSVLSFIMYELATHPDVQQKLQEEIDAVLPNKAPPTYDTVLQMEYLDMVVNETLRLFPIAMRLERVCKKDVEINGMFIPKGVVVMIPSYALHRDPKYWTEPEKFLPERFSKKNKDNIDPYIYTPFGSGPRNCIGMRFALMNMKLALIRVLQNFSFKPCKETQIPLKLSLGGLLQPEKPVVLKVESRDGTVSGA
Assay: Cytochrome panel assay with activity outcomes
Details: recombinant CYP, pro-luciferin dealkylation, luminescence, p450-cyp3a4; series mostly up to 57.1 µM
% is set by controls: 0 for no effect and ±100 for the full control effect.

Row | SMILES | activity, negative = inhibition | AC50
1 | COc1cc2cc(c1Cl)N(C)C(=O)C[C@H](OC(=O)C(C)C)[C@]1(C)O[C@@H]1[C@@H](C)[C@H]1C[C@](O)(NC(=O)O1)[C@@H](OC)/C=C\C=C(\C)C2 | -29.4% [at 11.4 µM] (inactive) | –
2 | COc1cc(OC)c(/C=C2/C(=O)Nc3ccccc32)c(OC)c1 | – | 2.51 µM (active)
3 | Cc1cccc([C@H](C)c2cnc[nH]2)c1C | – | 0.158 µM (active)
4 | O=C(CCCN1CCC(n2c(=O)[nH]c3ccccc32)CC1)c1ccc(F)cc1 | inactive | –
5 | CNCCc1cnc[nH]1 | inactive | –
6 | C=CCN1C[C@H](C)N([C@H](c2ccc(C(=O)N(CC)CC)cc2)c2cccc(O)c2)C[C@H]1C | – | 12.6 µM (active)
7 | c1cc(CN2CCC3(CCNCC3)CC2)ccn1 | inactive | –
8 | N#C/C(=C\c1ccc(O)c(O)c1)C(=O)NCCCNC(=O)/C(C#N)=C/c1ccc(O)c(O)c1 | – | 2 µM (active)
9 | C=C(C)[C@H]1CC[C@]2(CO)CC[C@]3(C)[C@@H](CC[C@H]4[C@@]5(C)CC[C@@H](O)C(C)(C)[C@@H]5CC[C@@]43C)[C@H]12 | inactive | –
10 | N/C(=N\N=C/c1ccc(-c2ccc(O)c(C(=O)O)c2)o1)N[N+](=O)[O-] | inactive | –
11 | Cc1ccccc1-c1cncnc1NCCc1cnc[nH]1 | – | 0.631 µM (active)
12 | c1ccc2c(c1)OC[C@@H](C1=NCCN1)O2 | inactive | –
13 | N#CC(C#N)=Cc1cc(O)c(O)c(O)c1 | – | 10 µM (active)
14 | C[C@@]12CC[C@H](O)C[C@@H]1CC[C@H]1[C@H]2CC[C@@]2(C)[C@@H](C3=CC(=O)OC3)CC[C@]12O | – | 3.16 µM (active)
15 | Cc1cc(Cc2cc(C)c(N)cc2N)c(N)cc1N | -12.7% [at 11.4 µM] (inactive) | –
16 | Oc1ccc2c3c1O[C@H]1c4[nH]c5c(c4C[C@@]4(O)[C@@H](C2)N(CC2CC2)CC[C@]314)C[C@]1(O)[C@H]2Cc3ccc(O)c4c3[C@@]1(CCN2CC1CC1)[C@@H]5O4 | inactive | –
17 | CC(C)CN1CCC2(CC1)CCN(C(=O)Oc1ccccc1)CC2 | inactive | –
18 | c1cncc([C@@H]2CCCCN2)c1 | inactive | –
19 | Cc1noc(C)c1C(=O)N1CCC2(CCCN(CC(C)C)C2)CC1 | inactive | –
20 | Cc1[nH]c2ccc(O)cc2c1CCN | inactive | –
21 | CC[C@@H](CO)Nc1nc(NCc2ccccc2)c2ncn(C(C)C)c2n1 | – | 12.6 µM (active)
22 | CCn1cc(C(=O)O)c(=O)c2cc3c(cc21)OCO3 | inactive | –
23 | Cn1ccnc1 | inactive | –

Row | SMILES | activity, negative = inhibition | AC50
24 | CCN1CCN(c2ccc(NC(=O)C(C)C)cc2Cl)CC1 | inactive | –
25 | CN(C)c1ccc(NC(=O)CN2C(=O)CN=C(c3ccccc3)c3ccccc32)cc1 | – | 4.47 µM (active)
26 | CN1CCc2nc3sc(C(=O)NC(C)(C)C)c(N)c3cc2C1 | -11.5% [at 2.29 µM] (inactive) | –
27 | CCN=C=NCCCN(C)C | 0.783% [at 11.4 µM] (inactive) | –
28 | CCOC(=O)[C@@H]1[C@@H]2c3ccccc3-c3ccccc3[C@H]2C[C@H]1O | -1.52% [at 11.4 µM] (inactive) | –
29 | C[C@H]1[C@H](NC(=O)/C(=N/OC(C)(C)C(=O)O)c2csc(N)n2)C(=O)N1S(=O)(=O)O (stereo in doubt) | inactive | –
30 | O=C(Oc1ccccc1)N1CCC[C@@]2(CCN(C(c3ccccc3)c3ccccc3)C2)C1 | – | 10 µM (active)
31 | NC[C@H](CP(=O)(O)O)c1ccc(Cl)cc1 | inactive | –
32 | COc1ccc(C[C@H]2c3cc(OC)c(OC)cc3CCN2C)cc1OC | inactive | –
33 | CC(=O)OCC1=C(C(=O)[O-])N2C(=O)[C@@H](NC(=O)CCC[C@@H](N)C(=O)[O-])[C@@H]2SC1.[Zn+2] | inactive | –
34 | CP(=O)(O)CCCN | inactive | –
35 | CC[C@H](C(=O)[C@H](C)[C@H](O)[C@H](C)CCc1ccc(C)c(O)c1C(=O)O)[C@H]1O[C@](CC)([C@@H]2CC[C@@](O)(CC)[C@H](C)O2)C[C@H]1C | – | 7.94 µM (active)
36 | ClCCNc1nc2ccc(Cl)cc2[nH]1 | inactive | –
37 | O=C(O)/C=C(\CC(=O)O)C(=O)O | -2.52% [at 11.4 µM] (inactive) | –
38 | CCNC(=O)[C@@H]1O[C@@H](n2cnc3c(N)ncnc32)[C@H](O)[C@H]1O | inactive | –
39 | O=C(Oc1ccccc1)N1CCC2(CCN(Cc3ccncc3)CC2)CC1 | – | 12.6 µM (active)
40 | Cc1nc(-c2ccc(-c3ccc(C(=O)N4CCc5cc6c(cc54)C4(CCN(C)CC4)CO6)cc3)c(C)c2)no1 | inactive | –
41 | CN1CCN(c2ccc([N+](=O)[O-])c(N/N=C3\CN4CCC3CC4)c2)CC1 | inactive | –
42 | C[N+]1([O-])[C@@H]2CC[C@H]1CC(OC(=O)[C@@H](CO)c1ccccc1)C2 (stereo partly specified) | inactive | –
43 | CC(C)CN1CC[C@@]2(CCCN(C(=O)Oc3ccccc3)C2)C1 | – | 12.6 µM (active)
44 | O=C1C=CC(=O)c2c1ccc1c2ccc2ccccc21 | inactive | –
45 | COc1ccc2[nH]c3c(c2c1)CCNC3 | inactive | –
46 | O=C(C[n+]1ccc2ccccc2c1)c1ccc2ccc3ccccc3c2c1 | -29.1% [at 11.4 µM] (inactive) | –

Row | SMILES | activity, negative = inhibition | AC50
47 | CCOc1ccc(C2C(C#N)=C(N)Oc3c2c(=O)oc2ccccc32)cc1 (stereo unspecified) | -8.38% [at 2.29 µM] (inactive) | –
48 | COc1ccccc1CC1C(=O)C2CCN1CC2 (stereo unspecified) | inactive | –
49 | COc1cc2c(cc1OC)[C@@]13CCN4C=C5CCO[C@H]6CC(=O)N2[C@@H]1[C@@H]6[C@H]5C[C@H]43 | 13.3% [at 11.4 µM] (inactive) | –
50 | CNC(=S)NC1CC2CCCC(C1)N2CC(C)C (stereo unspecified) | inactive | –
51 | O=C1NC(=S)NC(=O)C1=Cc1cccc2cc3ccccc3cc12 | -17.5% [at 11.4 µM] (inactive) | –
52 | C[N+](C)(C)CC(=O)O | inactive | –
53 | CS(=N)(=O)CC[C@@H](N)C(=O)O (stereo partly specified) | inactive | –
54 | C[C@H](N)[C@H](O)c1ccc(O)c(O)c1 | inactive | –
55 | CCCn1c(C)c(C(=O)c2cccc3ccccc23)c2ccccc21 | inactive | –
56 | Nc1ccccc1O.O.O=C(O)[C@H]1[O][Sb][O][C@H]1C(=O)O | -6.7% [at 11.4 µM] (inactive) | –
57 | CC[C@@]1(O)C(=O)OCc2c1cc1n(c2=O)Cc2cc3ccccc3nc2-1 | – | 6.31 µM (active) and inactive
58 | CCCN(CCC)[C@@H]1CCc2cccc(O)c2C1 | inactive | –
59 | O=C(O)CNC(=O)[C@@H](CS)Cc1ccccc1 | inactive | –
60 | CC[C@@H]1CN2CCc3cc(OC)c(OC)cc3[C@H]2C[C@@H]1C[C@@H]1NCCc2cc(O)c(OC)cc21 | 2.41% [at 25.6 µM] (inactive) | –
61 | CC(C)[C@H](CO)Nc1nc(Nc2cccc(Cl)c2)c2ncn(C(C)C)c2n1 | – | 12.6 µM (active)
62 | CCCN1CCC[C@H](c2cccc(O)c2)C1 | inactive | –
63 | O=C(Nc1ccc(C(F)(F)F)cc1)c1cccn(Cc2ccc3c(c2)OC(F)(F)O3)c1=O | inactive | –
64 | CCN1C[C@@]2(COC)CC[C@H](OC)[C@]34[C@@H]1[C@]1(OCO[C@@]15C[C@@H](OC)C1C[C@H]3[C@H]5[C@@H]1OC)[C@H](O)[C@@H]24 | -11.6% [at 25.6 µM] (inactive) | –
65 | CC(C)[C@@H]1CN[C@H](C(=O)O)[C@@H]1CC(=O)O | inactive | –
66 | Cc1ccccc1-c1nc(CS(=O)CC(=O)N2CCC3(CC2)OCCO3)c(C)o1 (stereo unspecified) | inactive | –
67 | Cn1c[n+](C)cc1C(O)c1ccccc1 (stereo unspecified) | 1.92% [at 2.29 µM] (inactive) | –
68 | C=CCN1C(=O)NC(=O)/C(=C/c2cccn2C)C1=O | 8.88% [at 2.29 µM] (inactive) | –
69 | Nc1ccc(S(=O)(=O)c2ccc(NCN3C(=O)NC(=O)C(=O)C3=O)cc2)cc1 | – | 2 µM (active)

Row | SMILES | activity, negative = inhibition | AC50
70 | COc1ccccc1N1CCNCC1 | inactive | –
71 | O=C(CN1CCCCC1)Nc1ccc(Br)cc1C(=O)c1ccccc1Cl | -0.765% [at 2.29 µM] (inactive) | –
72 | NN=C(N)N | inactive | –
73 | CCNC(=O)O/N=C(\C)c1sc(-c2ccccc2)nc1C | inactive | –
74 | C[C@@]12CC[C@H]3[C@@H](CC=C4C[C@H](OS(=O)(=O)O)CC[C@]43C)[C@H]1CCC2=O | inactive | –
75 | NC(=NCc1ccc(Cl)cc1)SCCCc1cnc[nH]1 | – | 1.58 µM (active)
76 | NC[C@@H](Cc1ccccc1)P(=O)(O)O | -4.81% [at 11.4 µM] (inactive) | –
77 | NCCCNCCSP(=O)(O)O | inactive | –
78 | c1ccc(CCN2CCCCCC2)nc1 | -14.2% [at 11.4 µM] (inactive) | –
79 | C=C[C@]12CN(C)[C@H]3C1[C@@]1(C(=O)Nc4ccccc41)[C@H]1C[C@H]2[C@H]3CO1 | inactive | –
80 | Cc1cccc(N2C(=O)NC(=O)/C(=C\c3cnn(-c4ccccc4)c3)C2=O)c1 | 8.31% [at 2.29 µM] (inactive) | –
81 | Cc1cc(C)nc(NC2=NCCS2)n1 | inactive | –
82 | C[N+]1(C)[C@@H]2CC[C@H]1CC(OC(=O)[C@@H](CO)c1ccccc1)C2 (stereo partly specified) | inactive | –
83 | CC12CN3CC(C)(CN(C1)C31CCSCC1)C2=O | inactive | –
84 | C[C@@]12CC[C@@H]3[C@H](CCC4=CC(=O)CC[C@]43C)[C@@H]1CC[C@@H]2C(=O)COS(=O)(=O)c1ccc(Br)cc1 | 20.5% [at 11.4 µM] (inactive) | –
85 | C[N+](C)(C)CCCCCC[N+](C)(C)C | inactive | –
86 | O=C(O)Cc1cccnc1C(=O)O | inactive | –
87 | NC(=O)c1ccc(C(=O)Nc2ccc([As](=O)(O)O)cc2)cc1 | 8.53% [at 11.4 µM] (inactive) | –
88 | CN1[C@@H]2CC[C@H]1CC(OC(=O)c1cc(Cl)cc(Cl)c1)C2 (stereo partly specified) | inactive | –
89 | Cn1c(O)c(C(c2ccccn2)c2c(O)n(C)c(=S)n(C)c2=O)c(=O)n(C)c1=S | – | 0.794 µM (active)
90 | CN1CCN(c2ncc3ncc(=O)n(C)c3n2)CC1 | inactive | –
91 | CCNC[C@H](O)c1cccc(O)c1 | inactive | –
